Experimental data published in the supplement of paper PMC6555819.

Experiments:
Test in all cases: PBM binding z-score (relative to random genomic background probes); higher = stronger binding; sequences stand for … in GC…GCGATTGACAGCGTAGAATGAAGG
[1] = test system: PPARg:RXRa DBDmut IVT, anti-RXR (DBD mutation: RXRa K156A/R161A, NR concentration 270 nM, RXRa partner concentration 90 nM)
Method in brief: (§1)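 Custom Agilent 4×180K protein-binding microarrays carried double-stranded probes, each with a 34-nt variable region. These regions held direct-repeat seeds, single-nucleotide variants, half-site ablations and random human genomic background sequences. Ligand-free nuclear receptor dimers were incubated on the arrays for 1 h, antibodies against each partner (one per run) detected binding, and scanned fluorescence was regression-normalized. Binding z-scores take the random background probes as reference.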

[2] = test system: PPARg:RXRa IVT, anti-PPARg (NR concentration 270 nM, RXRa partner concentration 90 nM)
Method in brief: as §1

[3] = test system: PPARg DBDmut:RXRa IVT, anti-PPARg (DBD mutation: PPARg1 K132A/R137A, NR concentration 270 nM, RXRa partner concentration 90 nM)
Method in brief: as §1

[4] = test system: PPARg DBDmut IVT, anti-PPARg (DBD mutation: PPARg1 K132A/R137A, NR concentration 270 nM)
Method in brief: as §1

[5] = test system: PPARg homodimer (NR concentration 180 nM)
Method in brief: as §1

[6] = test system: PXR:RXRa (NR concentration 270 nM, RXRa partner concentration 90 nM)
Method in brief: as §1

[7] = test system: PXR homodimer (NR concentration 270 nM)
Method in brief: as §1

[8] = test system: RARa:RXR (NR concentration 270 nM, RXRa partner concentration 90 nM)
Method in brief: as §1

[9] = test system: RARa homodimer (NR concentration 270 nM)
Method in brief: as §1

[10] = test system: RARb:RXRa (NR concentration 270 nM, RXRa partner concentration 90 nM)
Method in brief: as §1

Row | Sequence | PBM binding z-score [1] | PBM binding z-score [2] | PBM binding z-score [3] | PBM binding z-score [4] | PBM binding z-score [5] | PBM binding z-score [6] | PBM binding z-score [7] | PBM binding z-score [8] | PBM binding z-score [9] | PBM binding z-score [10]
1 | CAAACTAGGTCACGAAAGGTCTAAGTCGAATGAC | 8.65 | 9.08 | 1.37 | 1.82 | 2.76 | 3.68 | 0.0383 | 3.59 | 0.679 | 4.39
2 | CTCGAAAGGTCGTGCTCAGGTGAGTAAACCAAAC | 0.815 | 1.96 | 0.213 | 0.0254 | 1.55 | 3.34 | 0.175 | 4.18 | 0.14 | 3.98
3 | ATCTCTACGTAAAGATAGTTCAGTGAATGCAAAT | -0.595 | 0.188 | 0.317 | 1.43 | -0.705 | 0.115 | 0.219 | -0.211 | 0.168 | 0.474
4 | CGAACGAGGGCATGAGTTGATACCAAATGCCGAT | 2.76 | 2.32 | -0.303 | -0.419 | 0.59 | 0.723 | 0.347 | 0.695 | -0.402 | 2.03
5 | ACTATTAGTTGAGACGAGGGGAACCGATAGGTTG | 0.452 | 0.325 | 0.853 | 0.931 | -0.148 | -0.0512 | 0.29 | -0.00202 | 0.237 | 0.18
6 | CCTATTGGGCCACGAAAGGTCATTGATTCAGTGA | 4.26 | 4.09 | 0.172 | -0.271 | 5.52 | 5.82 | 1.47 | 5.93 | 2.11 | 4.13
7 | TCGAGTAGTTTAGGGGCATTCAGAATGGCGTCGA | 0.75 | -0.281 | -0.799 | -1.01 | -0.288 | 0.444 | -0.187 | 0.532 | -0.906 | 0.653
8 | TCGAGTAGGTTGGGGGCATTCAGAATGGCGTCGA | 1.25 | 2.38 | 3.04 | 5.62 | 0.737 | 2.82 | 1.75 | 1.98 | 0.0369 | 1.6
9 | TCGTGTAGGTTAGGGGCATTCAGAATGGCGTCGA | 1.79 | 1.06 | 0.425 | 0.917 | 1.52 | 0.802 | 0.406 | 1.03 | 0.812 | 1.47
10 | GCAGACAGGTGAAACGCAGGTAAATCAGGGTGGC | 0.287 | 0.429 | -0.773 | -1.02 | -0.379 | -0.152 | -0.443 | 0.514 | -0.404 | 0.472
11 | CCTATTAGTTGACCATAAGGGCAACCGAAGCTCG | 0.774 | 0.558 | 0.33 | 0.387 | 1.7 | 1 | 0.754 | 1.37 | 1.39 | 1.7
12 | ACTAGCAGGCCAAGTTTGGGTCACTCTAACAAAG | 0.86 | 1.15 | -0.869 | -1.06 | 0.634 | 0.8 | -0.149 | 1.57 | -0.645 | 1.91
13 | CAAACTAGGTCATTGACAGGACAGTGAATAGTAA | 8.37 | 8.3 | 2.39 | 1.76 | 2.3 | 1.73 | 0.252 | 2.35 | 0.262 | 3.75
14 | TCTTGTAGATCAAAGGTTAGGAAAGCCGAAGCCT | 2.13 | 3.42 | 0.503 | 0.103 | 1.92 | 1.04 | -0.482 | 2.02 | 0.262 | 1.4
15 | TATATTAGTTGAAGGGCAACCGACGAGTCCGTTT | 0.182 | 0.973 | 1.48 | 1.13 | 1.26 | 0.629 | 0.738 | 0.321 | 1.47 | 1.68
16 | TCATTTAGGTAAAGGTGAAAGTCGAACGATATGA | 3.05 | 3.75 | 1.29 | 2.17 | 1.2 | 1.35 | 0.193 | 1.92 | 1.42 | 2.05
17 | TCTGCTAGGTCAGTTGTTCAGCTAACGAGCTGCC | 2.38 | 2.46 | -0.0117 | 0.257 | -0.0463 | 0.0123 | -1.04 | 0.419 | -1.19 | 3.15
18 | CCTGTTAGGTCAATGGTCAGCTAAAGCAGCTCGC | 3.49 | 3.13 | -0.195 | -0.0792 | 2.54 | 1.43 | 0.214 | 2.39 | 1.21 | 4.14
19 | ATATTTAGGTTACATCCGGGTCATTCAGGCTATG | 6.5 | 6.04 | 2.49 | 3.35 | 3.88 | 3.75 | 3.78 | 4.29 | 3.08 | 2.54
20 | CCTTACGGGTCAAGGTGATAGCACGGGTGGTACG | 1.85 | 3.49 | -0.115 | -0.375 | 1.63 | 2.89 | -0.103 | 3.84 | 0.455 | 4.11
21 | CTACCGAGGTGAACAAGGTCGTTGATTACTATTC | 2.91 | 3.47 | 0.523 | 0.329 | 0.965 | 3.25 | 1.95 | 2.62 | -0.15 | 2.19
22 | ATCTCTAGGTAAAGATAGTCCAGTGAATGCAAAT | 2.01 | 1.66 | 1.44 | 0.736 | 0.414 | -0.159 | 0.523 | -0.259 | 0.93 | -0.257

Row | Sequence | PBM binding z-score [1] | PBM binding z-score [2] | PBM binding z-score [3] | PBM binding z-score [4] | PBM binding z-score [5] | PBM binding z-score [6] | PBM binding z-score [7] | PBM binding z-score [8] | PBM binding z-score [9] | PBM binding z-score [10]
23 | ACTATTAGTTGACTTACGGCAACCGATACGACGC | -0.0111 | 0.189 | 0.614 | 1.35 | 0.496 | -0.0445 | -0.0464 | 0.256 | 0.942 | 0.199
24 | CTTACTGGGCCACGAAAGGTCATTGATTCAGTGA | 7.15 | 7.26 | 1.25 | 0.41 | 3.04 | 5.88 | 2.14 | 5.98 | 0.212 | 4.38
25 | TCAGACAGGTGAAGGTAACTTAGGTACGCAGTCG | 2.71 | 1.37 | 0.399 | 0.159 | 1.08 | 0.989 | 0.206 | 1.27 | 0.365 | 1.15
26 | GCTTGTAGATCAAGTTTAAGAAAGACTAAGCTAA | 0.956 | 0.313 | 0.0425 | 0.223 | -0.136 | 0.206 | 0.211 | 0.203 | -0.548 | -0.0982
27 | ATAAGTAGGTTACATCCGGGTCATTCAGGCTATG | 7.68 | 7.66 | 4.25 | 3.55 | 2.34 | 3.51 | 2.42 | 3.58 | 1.79 | 2.26
28 | CCTACTGGGCCAAGGTCATTCATCAGTCAAAGCA | 4 | 4.59 | -0.258 | -0.0447 | 2.02 | 3.93 | 1.66 | 3.84 | 0.345 | 3.34
29 | TAGCCTAGGTCAGATCGGGCCAGTATGCGCTATA | 0.347 | 1.3 | -0.699 | -0.549 | -0.654 | 0.891 | -0.704 | 0.898 | -0.754 | 3.16
30 | CCGACTGCGGCAAGGTTACCATAACGCACAGCCA | -0.209 | -0.134 | -0.21 | -0.256 | 0.4 | 0.562 | 0.00644 | 0.946 | 0.0538 | 0.845
31 | GCACACAGGTGAAACGCAGGTAACTCAGGGTGGC | 1.25 | 1.35 | -0.286 | -0.23 | -0.0515 | -0.134 | -0.747 | 0.575 | -0.648 | 0.803
32 | CCTGTTAGTTGACCATAAGGGCAACCGAAGCTCG | 0.268 | 0.863 | 0.531 | 0.804 | 1.39 | 0.426 | 0.794 | 0.804 | 1.03 | 1.74
33 | TCTTGTAGATCAATAGAGGTGAAGAAAGTGCGCT | 2.33 | 1.64 | 0.582 | 1.07 | -0.35 | 1.52 | -0.318 | 1.28 | 0.328 | 0.777
34 | ACAGACAGGTGAGTAAAGGTAACTCAGCTGGACG | 0.353 | 1.07 | 0.151 | -0.231 | -0.162 | 0.082 | -0.77 | 1.06 | -0.0924 | 0.798
35 | AGAATGAGGTTATTAAGATCAGCGAATTGCGGTC | 3.16 | 2.5 | 0.614 | 0.292 | 0.609 | 1 | 0.607 | 1.22 | 0.18 | 1.27
36 | ATATGTAGGTTATCGGGTCATGCAGTTTGCGCAT | 7.6 | 7.68 | 2.17 | 1.66 | 2.79 | 3.47 | 2.99 | 4.11 | 1.09 | 2.55
37 | AGAATGAGGTTAAGAGCAGGGAAACAGAATACAT | 2.72 | 2.37 | 0.618 | 0.293 | 0.456 | 1.09 | 0.121 | 1.69 | -0.0125 | 1.71
38 | AGAACGAGGGCAATGCGTTGATAGCACGGGTGGC | 2.94 | 2.57 | 1.12 | 0.0782 | -0.251 | 0.219 | 0.111 | 0.271 | -0.114 | 2.21
39 | TCATATAGGTAAATGCTAGGTGAACGTCCGATCT | 4.03 | 2.94 | 0.935 | 1.01 | 0.675 | 0.493 | 0.0506 | 0.769 | 0.634 | 0.536
40 | TCTTGTAGATCAACAGGAGGTTAACAAAGATCGA | 1.52 | 1.09 | 0.689 | 0.664 | 0.353 | 1.08 | 0.0367 | 1.36 | -0.353 | 0.717
41 | ATATGTAGGTTGAGGGTCATTCAGGTTGGTTCGC | 4 | 4.86 | 1.94 | 0.913 | 3.16 | 4.49 | 2.53 | 3.89 | 1.57 | 2.57
42 | CGAACTAGGTCATCCAGGACTGTGAATACATTGA | 8.21 | 8.17 | 6.94 | 2.3 | 3.35 | 1.48 | 0.582 | 2.24 | 0.701 | 3.73
43 | CCGACTGGGGCAAAGGTTATCATACTCAGTACGA | 4.35 | 5.85 | -0.186 | 0.138 | 2.13 | 2.11 | -0.0954 | 3.14 | -0.00422 | 2.08
44 | CAAACTAGGGCACGAAAGGTCAAAGTCGAATGAC | 7.59 | 8.38 | 2.22 | 0.682 | 2.46 | 5.93 | 1.28 | 6.53 | 1.46 | 4.98
